Laboratory results reported in PubChem BioAssay (NCATS).
Inconclusive results are not listed. A call without a number means that no potency is given here. Values without a mark were called inactive. Active and inactive are the calls of the source. Unless noted, calls follow the shape of the full dose curve.

Assays:
[1] = qHTS for Inhibitors of the Functional Ribonucleoprotein Complex (vRNP) of Lassa (LASV) Arenavirus: LASV Primary Screen - GLuc reporter signal (AID 1347082; calls by dose curve; tested in HEK293 reporter line; also: nearly all actives have a fitted effect of over 60% in size; also: potency is read from the fitted curve at half-maximal effect)
[2] = qHTS for Inhibitors of the Functional Ribonucleoprotein Complex (vRNP) of Lassa (LASV) Arenavirus: Viability assay - alamar blue signal for LASV Primary Screen (AID 1347083; calls by dose curve; tested in HEK293 reporter line; also: nearly all actives have a fitted effect of over 80% in size; also: potency is read from the fitted curve at half-maximal effect)
[3] = qHTS for Inhibitors of the Functional Ribonucleoprotein Complex (vRNP) of Lymphocytic Choriomeningitis Arenaviruses (LCMV): Viability assay - alamar blue signal for LCMV Primary Screen (AID 1347085; calls by dose curve; tested in HEK293 reporter line; also: nearly all actives have a fitted effect of over 80% in size; also: potency is read from the fitted curve at half-maximal effect)
[4] = molecular target: Nucleoprotein (Lymphocytic choriomeningitis virus (strain Armstrong)) (UniProt P09992); test: qHTS for Inhibitors of the Functional Ribonucleoprotein Complex (vRNP) of Lymphocytic Choriomeningitis Arenaviruses (LCMV): LCMV Primary Screen - GLuc reporter signal (AID 1347086); also: series mostly up to about 57 µM; nearly all actives have a fitted effect of over 70% in size
Nucleoprotein (Lymphocytic choriomeningitis virus (strain Armstrong)), sequence (P09992 whole entry, looked up): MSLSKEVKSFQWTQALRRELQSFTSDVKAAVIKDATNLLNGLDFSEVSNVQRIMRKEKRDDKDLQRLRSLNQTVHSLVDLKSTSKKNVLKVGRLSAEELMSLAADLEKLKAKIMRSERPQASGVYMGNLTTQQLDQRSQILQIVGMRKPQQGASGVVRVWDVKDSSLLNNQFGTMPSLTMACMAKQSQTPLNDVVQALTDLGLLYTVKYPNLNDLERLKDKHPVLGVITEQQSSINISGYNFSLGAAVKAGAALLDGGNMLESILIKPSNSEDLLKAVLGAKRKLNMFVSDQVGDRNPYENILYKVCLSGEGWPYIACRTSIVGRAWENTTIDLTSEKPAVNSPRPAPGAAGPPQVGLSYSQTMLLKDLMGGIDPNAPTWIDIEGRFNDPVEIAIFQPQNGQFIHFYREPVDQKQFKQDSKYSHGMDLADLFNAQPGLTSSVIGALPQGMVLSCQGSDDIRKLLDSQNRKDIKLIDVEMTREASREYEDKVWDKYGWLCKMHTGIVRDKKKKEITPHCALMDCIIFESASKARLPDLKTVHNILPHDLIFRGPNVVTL

For `CN(C)C(=O)C(CCN1CCC(O)(c2ccc(Cl)cc2)CC1)(c1ccccc1)c1ccccc1`, which Potency [1] is on record?
Its Potency is “inactive”.

And the Potency [2]?
Its Potency is “inactive”.

What does the source list for `COc1cc2ncnc(Nc3ccc(F)c(Cl)c3)c2cc1OCCCN1CCOCC1`?
Potency [1]: inactive; Potency [2]: 2.22 µM (active); Potency [3]: 1.11 µM (active)

With `NC(=O)N/N=C/c1ccc([N+](=O)[O-])o1` as the compound, how does the Potency [1] read?
The Potency was “inactive”.

What about the Potency [2] of the same compound?
Its Potency is “inactive”.

What about the Potency [3] of the same compound?
Its Potency is “inactive”.

Which Potency [1] does the source give for `CC(=O)O[C@@]12CO[C@@H]1C[C@H](O)[C@@]1(C)C(=O)[C@H](O)C3=C(C)[C@@H](OC(=O)[C@H](O)[C@@H](NC(=O)OC(C)(C)C)c4ccccc4)C[C@@](O)([C@@H](OC(=O)c4ccccc4)[C@H]21)C3(C)C` here?
The Potency was “inactive”.

And the Potency [2]?
The Potency was “inactive”.

And the Potency [3]?
Its Potency is “inactive”.

Which Potency [1] does the source give for `CN(C)c1nc(N(C)C)nc(N(C)C)n1` here?
Its Potency is “inactive”.

Which Potency [1] does the source give for `COC(=O)C1=C(C)NC(C)=C(C(=O)OCCN(C)Cc2ccccc2)C1c1cccc([N+](=O)[O-])c1` (stereo not drawn) here?
The Potency was “inactive”.

For `O=C1NC(c2ccccc2)(c2ccccc2)C(=O)N1COP(=O)(O)O`, which Potency [1] is on record?
The Potency was “inactive”.

What about the Potency [2] of the same compound?
The Potency was “inactive”.

And the Potency [3]?
The Potency was “inactive”.

What about the Potency [4] of the same compound?
The Potency was “inactive”.

For `CCCSc1ccc2nc(NC(=O)OC)[nH]c2c1`, which Potency [1] is on record?
The Potency was “inactive”.

For `COc1c(C)c2c(c(O)c1C/C=C(\C)CCC(=O)OCCN1CCOCC1)C(=O)OC2`, which Potency [1] is on record?
Its Potency is “inactive”.

With `CC(C)C(=O)Nc1ccc([N+](=O)[O-])c(C(F)(F)F)c1` as the compound, how does the Potency [1] read?
Its Potency is “inactive”.

What about the Potency [2] of the same compound?
Its Potency is “inactive”.

And the Potency [3]?
Its Potency is “inactive”.

Which Potency [1] does the source give for `COC(=O)Nc1nc2ccc(C(=O)c3cccs3)cc2[nH]1` here?
Its Potency is “inactive”.

And the Potency [2]?
The Potency was 0.0544 µM (active).

And the Potency [3]?
The Potency was 0.0273 µM (active).

Which Potency [1] does the source give for `CC(=O)[C@]1(O)Cc2c(O)c3c(c(O)c2[C@@H](O[C@H]2C[C@H](N)[C@H](O)[C@H](C)O2)C1)C(=O)c1ccccc1C3=O` here?
The Potency was 3.98 µM (active).

With `O=C1C(=O)c2ccccc2C(O)=C1C1CCC(c2ccc(Cl)cc2)CC1` (stereo not drawn) as the compound, how does the Potency [1] read?
Its Potency is “inactive”.

What about the Potency [2] of the same compound?
Its Potency is “inactive”.

And the Potency [3]?
The Potency was “inactive”.

What about the Potency [4] of the same compound?
The Potency was “inactive”.

With `CCOC(=O)c1ncn2c1CN(C)C(=O)c1cc(F)ccc1-2` as the compound, how does the Potency [1] read?
The Potency was “inactive”.

What about the Potency [2] of the same compound?
Its Potency is “inactive”.

What about the Potency [3] of the same compound?
Its Potency is “inactive”.

What about the Potency [4] of the same compound?
Its Potency is “inactive”.

Which Potency [1] does the source give for `COc1ccccc1OCCNCC(O)COc1cccc2[nH]c3ccccc3c12` (stereo not drawn) here?
The Potency was “inactive”.

What about the Potency [2] of the same compound?
The Potency was “inactive”.

What about the Potency [3] of the same compound?
The Potency was “inactive”.

And the Potency [4]?
Its Potency is “inactive”.

Which Potency [1] does the source give for `OCCN1C[C@H](O)[C@@H](O)[C@H](O)[C@H]1CO` here?
Its Potency is “inactive”.

What about the Potency [2] of the same compound?
The Potency was “inactive”.

Which results are given for `CCN(CC)CCCC(C)Nc1ccnc2cc(Cl)ccc12` (stereo not drawn)?
Potency [1]: inactive; Potency [2]: inactive; Potency [3]: inactive

For `COc1cc2c(N3CCN(C(=O)Nc4ccc(OC(C)C)cc4)CC3)ncnc2cc1OCCCN1CCCCC1`, which Potency [1] is on record?
The Potency was “inactive”.

What about the Potency [2] of the same compound?
The Potency was “inactive”.

And the Potency [3]?
Its Potency is “inactive”.

And the Potency [4]?
Its Potency is “inactive”.

Which results are given for `Cc1c(OCC(F)(F)F)ccnc1CS(=O)c1nc2ccccc2[nH]1` (stereo not drawn)?
Potency [1]: inactive; Potency [2]: inactive; Potency [3]: inactive; Potency [4]: inactive

Which Potency [1] does the source give for `COC(=O)C1=C(C)NC(C)=C(C(=O)OC(C)C)C1c1cccc2nonc12` (stereo not drawn) here?
Its Potency is “inactive”.

For `CCC(=O)O[C@H]1[C@H](O[C@@H]2[C@@H](C)[C@H](O[C@H]3C[C@@](C)(OC)[C@@H](O)[C@H](C)O3)[C@@H](C)C(=O)O[C@H](CC)[C@@](C)(O)[C@H](O)[C@@H](C)C(=O)[C@H](C)C[C@@]2(C)O)O[C@H](C)C[C@@H]1N(C)C`, which Potency [1] is on record?
Its Potency is “inactive”.

And the Potency [2]?
The Potency was “inactive”.

What about the Potency [3] of the same compound?
Its Potency is “inactive”.

What about the Potency [4] of the same compound?
Its Potency is “inactive”.

With `CC(C)n1c(/C=C/[C@@H](O)C[C@@H](O)CC(=O)O)c(-c2ccc(F)cc2)c2ccccc21` as the compound, how does the Potency [1] read?
The Potency was “inactive”.

What does the source list for `Cc1c(O)cccc1C(=O)N[C@@H](CSc1ccccc1)[C@H](O)CN1C[C@H]2CCCC[C@H]2C[C@H]1C(=O)NC(C)(C)C`?
Potency [1]: inactive; Potency [2]: inactive; Potency [3]: inactive; Potency [4]: inactive

Which Potency [1] does the source give for `CC(C)NC[C@@H](O)COc1ccc(CC(N)=O)cc1` here?
Its Potency is “inactive”.

And the Potency [2]?
Its Potency is “inactive”.

What about the Potency [3] of the same compound?
The Potency was “inactive”.

And the Potency [4]?
The Potency was “inactive”.

What does the source list for `COc1cc(C(C)=O)ccc1OCCCN1CCC(c2noc3cc(F)ccc23)CC1`?
Potency [1]: inactive; Potency [2]: inactive; Potency [3]: inactive; Potency [4]: inactive

With `CN1C(=O)CC(C)(c2ccccc2)C1=O` (stereo not drawn) as the compound, how does the Potency [1] read?
Its Potency is “inactive”.

What about the Potency [2] of the same compound?
The Potency was “inactive”.

What about the Potency [3] of the same compound?
Its Potency is “inactive”.

What about the Potency [4] of the same compound?
The Potency was “inactive”.

With `CN(C)CCc1c[nH]c2ccc(C[C@H]3COC(=O)N3)cc12` as the compound, how does the Potency [1] read?
Its Potency is “inactive”.

And the Potency [2]?
Its Potency is “inactive”.

What about the Potency [3] of the same compound?
The Potency was “inactive”.

And the Potency [4]?
The Potency was “inactive”.

For `COc1cc(C(=O)NCc2ccc(OCCN(C)C)cc2)cc(OC)c1OC`, which Potency [1] is on record?
The Potency was “inactive”.

What about the Potency [2] of the same compound?
Its Potency is “inactive”.

And the Potency [3]?
Its Potency is “inactive”.

What about the Potency [4] of the same compound?
Its Potency is “inactive”.

What does the source list for `C[C@@H](O)[C@H]1C(=O)N2C(C(=O)O)=C(S[C@@H]3CN[C@H](CNS(N)(=O)=O)C3)[C@H](C)[C@H]12`?
Potency [1]: inactive; Potency [2]: inactive; Potency [3]: inactive; Potency [4]: inactive

With `CC(C)Oc1ccc2c(=O)c(-c3ccccc3)coc2c1` as the compound, how does the Potency [1] read?
The Potency was “inactive”.

What about the Potency [2] of the same compound?
Its Potency is “inactive”.

What about the Potency [3] of the same compound?
The Potency was “inactive”.

And the Potency [4]?
The Potency was “inactive”.

For `COc1cc2nc(N3CCN(C(=O)C4COc5ccccc5O4)CC3)nc(N)c2cc1OC` (stereo not drawn), which Potency [1] is on record?
Its Potency is “inactive”.

What about the Potency [2] of the same compound?
Its Potency is “inactive”.

What about the Potency [3] of the same compound?
Its Potency is “inactive”.

And the Potency [4]?
The Potency was “inactive”.
